The source of these data is PubChem BioAssay AID1964107 (National Center for Advancing Translational Sciences (NCATS), 2024).

The whole screen tested about 31,000 compounds, of which about 360 (1.2%) were called active. Inconclusive results (about 8%) are left out. Shown is part of a subset that was picked to be rich in actives. Values without a mark were called inactive. Calls follow the shape of the full dose curve.
% is scaled to controls: 0 for no effect and ±100 for the full control effect; potency is read from the fitted curve at half-maximal effect.

Polyprotein P1234 (Chikungunya virus (strain S27-African prototype)), sequence (Q8JUX6 whole entry, looked up): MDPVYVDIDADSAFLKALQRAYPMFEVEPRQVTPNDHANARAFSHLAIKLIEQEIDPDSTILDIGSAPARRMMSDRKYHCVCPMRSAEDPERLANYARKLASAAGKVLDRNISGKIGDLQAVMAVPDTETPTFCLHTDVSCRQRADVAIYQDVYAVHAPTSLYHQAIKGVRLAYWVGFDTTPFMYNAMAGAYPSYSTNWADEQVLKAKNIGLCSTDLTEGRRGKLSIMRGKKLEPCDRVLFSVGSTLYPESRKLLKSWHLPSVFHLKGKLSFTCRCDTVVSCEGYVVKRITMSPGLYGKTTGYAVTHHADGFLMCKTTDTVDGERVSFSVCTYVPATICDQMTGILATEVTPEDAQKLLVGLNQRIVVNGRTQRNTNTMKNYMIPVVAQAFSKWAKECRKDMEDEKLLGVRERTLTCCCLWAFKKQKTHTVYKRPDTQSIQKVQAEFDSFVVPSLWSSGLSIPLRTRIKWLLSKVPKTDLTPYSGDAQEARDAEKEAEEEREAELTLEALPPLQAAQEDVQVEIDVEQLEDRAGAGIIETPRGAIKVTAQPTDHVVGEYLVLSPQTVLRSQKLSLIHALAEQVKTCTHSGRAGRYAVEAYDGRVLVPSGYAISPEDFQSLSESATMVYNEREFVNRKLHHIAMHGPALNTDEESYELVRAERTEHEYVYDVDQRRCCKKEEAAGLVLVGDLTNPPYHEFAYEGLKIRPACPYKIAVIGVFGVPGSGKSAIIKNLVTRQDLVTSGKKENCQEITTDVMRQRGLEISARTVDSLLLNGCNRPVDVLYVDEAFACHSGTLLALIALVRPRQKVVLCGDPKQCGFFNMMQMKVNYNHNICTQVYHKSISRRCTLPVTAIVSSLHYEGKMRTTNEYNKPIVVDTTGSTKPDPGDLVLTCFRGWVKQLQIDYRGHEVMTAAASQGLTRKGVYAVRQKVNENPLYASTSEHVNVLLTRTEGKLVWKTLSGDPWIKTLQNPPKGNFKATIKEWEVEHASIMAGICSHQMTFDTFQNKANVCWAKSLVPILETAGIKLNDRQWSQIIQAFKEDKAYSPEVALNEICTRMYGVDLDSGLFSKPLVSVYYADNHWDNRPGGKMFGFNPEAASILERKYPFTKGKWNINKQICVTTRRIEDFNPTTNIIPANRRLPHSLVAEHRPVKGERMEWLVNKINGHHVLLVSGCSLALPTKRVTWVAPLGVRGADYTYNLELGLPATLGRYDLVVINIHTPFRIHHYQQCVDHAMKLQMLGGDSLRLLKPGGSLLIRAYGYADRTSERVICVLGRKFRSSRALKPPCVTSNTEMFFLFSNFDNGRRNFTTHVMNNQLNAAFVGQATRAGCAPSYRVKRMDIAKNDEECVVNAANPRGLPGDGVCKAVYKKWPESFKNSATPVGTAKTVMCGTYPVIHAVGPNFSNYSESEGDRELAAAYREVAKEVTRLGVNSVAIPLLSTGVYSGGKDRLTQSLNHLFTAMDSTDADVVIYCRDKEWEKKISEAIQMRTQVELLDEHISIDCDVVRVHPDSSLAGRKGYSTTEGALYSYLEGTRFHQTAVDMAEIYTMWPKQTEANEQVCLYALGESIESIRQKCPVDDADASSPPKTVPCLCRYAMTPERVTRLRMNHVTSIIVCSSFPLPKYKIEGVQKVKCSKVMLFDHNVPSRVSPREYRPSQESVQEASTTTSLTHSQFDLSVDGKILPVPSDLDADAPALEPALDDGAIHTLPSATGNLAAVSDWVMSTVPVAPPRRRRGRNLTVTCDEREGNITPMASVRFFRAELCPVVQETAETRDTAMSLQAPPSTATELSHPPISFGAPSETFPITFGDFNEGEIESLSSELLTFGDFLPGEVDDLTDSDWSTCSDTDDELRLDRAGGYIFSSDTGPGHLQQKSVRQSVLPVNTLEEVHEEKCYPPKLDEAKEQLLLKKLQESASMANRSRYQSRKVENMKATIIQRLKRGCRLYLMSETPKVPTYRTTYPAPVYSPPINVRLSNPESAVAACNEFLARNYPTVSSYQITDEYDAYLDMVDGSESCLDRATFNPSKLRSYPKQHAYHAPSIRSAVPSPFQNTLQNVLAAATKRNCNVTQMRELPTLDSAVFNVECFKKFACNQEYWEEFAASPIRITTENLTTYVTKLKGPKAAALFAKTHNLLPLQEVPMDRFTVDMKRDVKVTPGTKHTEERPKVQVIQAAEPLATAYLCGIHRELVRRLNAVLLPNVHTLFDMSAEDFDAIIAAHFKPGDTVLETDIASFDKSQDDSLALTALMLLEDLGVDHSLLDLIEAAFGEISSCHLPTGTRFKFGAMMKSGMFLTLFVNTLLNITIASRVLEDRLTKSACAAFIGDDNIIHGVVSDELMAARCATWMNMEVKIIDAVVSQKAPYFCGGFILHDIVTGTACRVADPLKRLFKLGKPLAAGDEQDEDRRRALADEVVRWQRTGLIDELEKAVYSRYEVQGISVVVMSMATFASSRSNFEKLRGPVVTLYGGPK

The experiment addresses Polyprotein P1234 (Chikungunya virus (strain S27-African prototype)) (UniProt Q8JUX6). Description: Primary qHTS for inhibitors of NSP2Pro chikungunya virus (CHIKV). Also: nearly all actives have a fitted effect of over 60% in size. The note with it: FRET peptide cleavage, fluorescence 1 h; series mostly up to 24.9 µM; activity change, negative = inhibition: at the top concentration. The text has this: PI: Natalia J. Martinez Ph.D. National Center for Advancing Translational Sciences (NCATS), National Institute of Health (NIH), Rockville, Maryland Chikungunya virus (CHIKV) is a mosquito-borne RNA virus that has emerged as one of the most important global arboviral threats in the last decade. Although the first CHIKV vaccine has recently been FDA approved for use in healthy adults at increased risk, to date, there are no available antiviral drugs for CHIKV infection. CHIKV nsP2 protease plays a crucial role in the processing of the viral polypeptide precursor to release enzymes required for viral replication, thus making it a promising drug target for antiviral discovery. Here, we established a high-throughput pipeline to identify small molecule inhibitors of nsP2 proteolytic activity. The pipeline is composed of a suite of 1,536-well in vitro assays to support quantitative high-throughput (qHTS) screening campaigns. Specifically, we developed a fluorescence resonance energy transfer (FRET)-based assay using a fluorogenic peptide substrate encompassing an endogenous cleavage site and purified recombinant protease domain (nsP2pro). Using this assay, we interrogated ~37,000 small molecules, including those in drug repurposing libraries as well as chemically diverse and medicinal chemistry-friendly compounds. Hits were selected for follow-up validation against full-length nsP2 and an additional peptide. FRET-based 1,536-well assays for papain, hepatitis C virus NS3-4A, and human furin proteases were implemented to characterize compound selectivity. […] Novel compounds were identified to be potential nsP2 inhibitors and molecular docking analyses were performed to explain the binding mode of selected hits. In vitro antiviral activity was evaluated for a subset of compounds using a high-throughput CHIKV infection assay. To our knowledge, the pipeline presented here is unprecedented for CHIKV antiviral discovery research.
PROTOCOL TABLE (as described by Inglese J, Shamu CE and Guy RK. 2007) SEQUENCE No. (e.g., 1, 2, 3, etc.); […] (e.g., Cells, Incubation, Reagent, etc.); VALUE; DESCRIPTION. 1; Control / Compound; 20 nL; Echo 655 acoustic dispenser, Greiner 1536-well solid bottom black plate. 2; Enzyme; 4 uL; BioRAPTR FRD liquid dispenser (Beckman Coulter). 3; Incubation; 15 min; room temperature. 4; Reagent; 4 uL; 2.5 uM Peptide 2 substrate. 5; Incubation; 1 hr; room temperature. 6; Detection; Fluorescence; WiewLux microplate reader (PerkinElmer), 525 nm excitation, 598/25 nm emission. NOTES (numbers refer to sequence numbers above). 1. Briefly, 20 nL DMSO, positive control ZnAc (20nM final concentration), and test compounds were transferred into a 1,536-well solid bottom black plate (789176-F, Greiner One) via Echo 655 acoustic dispenser (Beckman Coulter). For primary screens, compounds were tested at 7 concentrations, 1:3 dilution points ranging from 25 uM to 34 nM. Follow-up confirmatory screens were carried out at 11 concentrations, 1:3 dilution points from 25 uM to 0.42 nM. 2. Four uL nsP2pro enzyme mix (150 nM final concentration) in 10 mM Tris-HCl pH 8.0 with 0.01% Tween 20 assay buffer was dispensed into the plate using a BioRAPTR FRD liquid dispenser (Beckman Coulter). 3. The plate was incubated at room temperature (protected from light) for 15 min 4. Four microliter of peptide 2 substrate (2.5 uM final concentration) in assay buffer was added to the plate. 5. After 1 hour, plates were immediately read on a ViewLux high-throughput CCD imager (Exposure = 10 sec, Gain = High, Speed = Slow, Binning = 2X). The above assay was also incorporated in the NCATS HTS facility41, which allowed for robotic liquid and compound dispensing, microplate handling, and fluorescence reading.. REFERENCE: Inglese J, Shamu CE and Guy RK, Reporting data from high throughput screening of small molecule libraries, Nature Chemical Biology, 2007, 3(8): 438-441. doi.org/10.1038/nchembio0807-438.
(qHTS replaces the single test concentration by a dilution series.)
Regarding `Cc1ccc(-c2ccccc2CN2CCN([S+](=O)([O-])c3cccc(C(F)(F)F)c3)CC2)cc1Cl`, the compound was called inactive. `COc1ccc(OC)c(NC(=O)C2CCCN(S(=O)(=O)c3ccc4c(c3)CCCC(=O)N4)C2)c1` (stereo not given): the “activity change, negative = inhibition” value was -6.34%.

For `NC(=O)c1noc([C@H](CCCC2CCCCC2)CC(=O)NO)n1`, the “activity change, negative = inhibition” value is -15.7%. Same read-out and setting: the same measure for `CCOC(=O)c1ccc(NC(=O)c2c(NCc3cccc(OC)c3)sc3c2CCC3)cc1`: -14.3%; for `Cc1cccc(OCCCC(=O)Nc2sc3c(c2C(N)=O)CCC(C)C3)c1` (stereo not given): -11.5%; for `Cn1c(C(=O)N2CCC(C(=O)N3CCN(c4ccccc4)CC3)CC2)cc2sccc21`: 3.22%. The same measure, in the same setting: the same measure for `CC(C)Oc1cccc(-c2cnc(N3CCC(C(N)=O)CC3)s2)c1`: 0.0009%; for `O=S(=O)(c1ccc2c(c1)OCCCO2)N1CCN(S(=O)(=O)c2c(F)cccc2F)CC1`: -1.31%. Still for that read-out and setting: the same measure for `CC(C)Nc1ncc(C(=O)NC2CCCN(CCc3ccccc3)C2)cn1` (stereo not given): 4.22%; for `COc1ccc(NC(=O)Cn2c(=O)n(CCC(C)C)c(=O)c3cccnc32)cc1Cl`: -5.33%; for `Cc1nn(C(C)C(=O)NCCc2ccccc2)c(=O)c2c1sc1ccccc12` (stereo not given): -15.8%. In the case of `Cc1cnc(C(=O)N[C@H]2CCCCC/C=C\[C@@H]3C[C@@]3(C(=O)NS(=O)(=O)C3CC3)NC(=O)[C@@H]3C[C@@H](Oc4nc5ccccc5c5ccccc45)CN3C2=O)cn1`, the call was inactive.

For the compound `C=CC(=O)c1ccc2ccccc2c1`, the Potency was 9.88 µM (active). In the case of `CS(=O)(=O)c1ccc(OC[C@H]2C[C@@H](NC(=O)c3ccccc3)[C@H](O)[C@@H]2O)cc1`, the “outcome” value is “inactive [at 39.2 µM]”. With `Cc1ccc(CNC(=O)CSC2=Nc3ccccc3C3=NC(C)C(=O)N23)cc1` (stereo not given), the outcome was inactive. With `CCC(C)C(=O)O[C@H]1[C@@H](OC(=O)c2ccoc2)C[C@](C)(O)[C@]23OC(C)(C)[C@H](C[C@H](OC(=O)c4ccoc4)[C@]12COC(C)=O)[C@H]3OC(C)=O` (stereo not given in full), the “activity change, negative = inhibition” value is -3.85% [at 10 µM]. On the same count and under the same terms, the same measure for `Cc1ccc(NC(=O)CSc2nc3c(c(=O)[nH]2)CN(Cc2ccc4c(c2)OCO4)CC3)cc1C`: -21.7%; for `CC1CCC2(C)C(CC(O)C(O)C23CO3)C1(C)CCC1=CC(O)OC1=O` (stereo not given): -4.36%. Consider `CCOc1ccc(N(Cc2ccccc2)C(=O)c2nc(S(C)(=O)=O)ncc2Cl)cc1`, for which the Potency is 5.01 µM (active). For the compound `CCOc1ccc(NC(=O)c2c(NC(=O)Cc3ccccc3)sc3c2CCC(C)C3)cc1` (stereo not given), the Potency is 3.38 µM (active).

In the case of `COc1ccc(/C=C2/C(=O)Nc3ccccc32)cc1O`, the result was inactive.

Regarding `Cc1cnc(C2CCC2)n1C1CCN(C(=O)CCC2CCCC2)CC1`, the “activity change, negative = inhibition” value is -1.69%. On to `Fc1ccc(CSc2nc(NCc3ccccc3)c3ccccc3n2)cc1`, for which the “activity change, negative = inhibition” value is 3.47%. In the case of `COc1ccc(C2=Nn3c(nnc3-c3ccccc3OC)SC2)cc1OC1CCCC1`, the Potency result is “inactive”. With `COC(=O)CC[C@@H](C)C1CCC2C3CCC4C[C@H](OC(C)=O)CCC4(C)C3C[C@H](O)C21C` (stereo not given in full), the “activity change, negative = inhibition” value was 6.27%.

As to `CC1(C)[C@H](Cc2cc(-c3ccccc3)on2)C[C@@H]1NCC1CC1`, the “outcome” value is “inactive [at 39.2 µM]”. Regarding `O=C(CSc1nccn1Cc1ccc(Cl)cc1)NCc1ccccc1`, the “activity change, negative = inhibition” value was -0.86%. `CCOc1ccc(CCNC(=O)c2cc3ccccc3n2Cc2cccc(C)c2)cc1OCC`: the “activity change, negative = inhibition” value was -6.04%. For the compound `CCOc1ccc(CCNC(=O)c2c(C)oc3ncn(C)c(=O)c23)cc1`, the “activity change, negative = inhibition” value was -10.1%. Turning to `Cc1nn(Cc2ccccc2)c(C)c1[C@@H]1C=C[C@@H](NC(=O)NC(C)C)C1`, the Potency was 14.1 µM (active).

`COc1ccccc1N1CCN(c2ccc(=O)n(CC(=O)NCc3ccc(OC(C)C)cc3)n2)CC1`: the “activity change, negative = inhibition” value was -12.8%.

Turning to `CN(C)c1cccc(-c2cnc(Nc3cnccn3)c3c2CCO3)c1`, the “outcome” value is “inactive [at 39.2 µM]”. Still for that read-out and setting: the same measure for `CCS(=O)(=O)N1CCc2cc(C(=O)NCc3ccc(OC)cc3)ccc21`: “inactive”. On to `Cc1cnn(CCC(=O)N2CCC3(CCNCC3)CC2)c1`, for which the “activity change, negative = inhibition” value is -10.6%. On the same count and under the same terms, the same measure for `CC1=C(C(=O)N2CCN(c3cccc(C(F)(F)F)c3)CC2)C2(CCCCC2)OC1=O`: -21.5%; for `Cc1cc(C)cc(NC(=O)CSc2nc(=O)n(CCN3CCOCC3)c3c2CCC3)c1`: -16.5%. With `COC(=O)c1c(NC(=O)CCCOc2ccccc2)sc2c1CCC(C)C2` (stereo not given), the “activity change, negative = inhibition” value is -57.2%. On the same count and under the same terms, the same measure for `Cc1ccc(C(=O)NC2CCN(C#N)CC2)cc1`: -7.02%. As for `O=C(Cn1ccn2nc3c(c2c1=O)CCCCC3)NCc1ccccc1Cl`, the “activity change, negative = inhibition” value is -6.55%. Still for that read-out and setting: to `C[C@@H]1O[C@@H](O[C@@H]2[C@@H](O)[C@H](O[C@@H]3[C@@H](O)[C@@H](O)[C@H](O[C@H]4[C@H](OC(=O)[C@]56CCC(C)(C)C[C@H]5C5=CCC7[C@@]8(C)C[C@H](O)[C@H](O[C@@H]9O[C@@H](C)[C@H](O)[C@@H](O)[C@H]9O)[C@@](C)(CO)C8CC[C@@]7(C)[C@]5(C)C[C@H]6O)O[C@H](C)[C@H](O)[C@@H]4O)O[C@H]3C)OC[C@H]2O)[C@H](O)[C@H](O)[C@H]1O` (stereo not given in full) belongs 10.2% [at 5.1 µM].

Turning to `Cc1ncc([N+](=O)[O-])n1C[C@H](O)CN1CCOCC1`, the “activity change, negative = inhibition” value was 11.8%. Turning to `O=C(Nc1ncc(Cc2ccc(C(F)(F)F)cc2)s1)c1ccc(-c2ccc([N+](=O)[O-])cc2)o1`, the “activity change, negative = inhibition” value was -11.4%. On to `C=CS(=O)(=O)N1CCCN(c2cc(NCCC(=O)O)nc(-c3ccccn3)n2)CC1`, for which the “activity change, negative = inhibition” value was 166%.

For `COc1cc(OC)c(C(CC(=O)N2CC(C)CC(C)C2)c2ccc3c(c2)OCO3)c(OC)c1` (stereo not given), the “activity change, negative = inhibition” value is -1.01% [at 39.2 µM]. The same measure, in the same setting: to `CC(C)Sc1oc(-c2cccs2)nc1S(=O)(=O)c1ccc(Cl)cc1` belongs -23.7%.
